The values below come from the antibiotic and cytotoxicity screens of Wong et al. (2023).

Among all 39,000 compounds or so, about 3,300 (8.5%) were called active. Shown is part of a subset that was picked to be rich in actives.

This assay has as its system HepG2. Put plainly: cytotoxicity call (relative viability < 0.9). Conditions: 10 µM.
For the compound `C[C@@H]1CCCCO[C@@H](CN(C)S(C)(=O)=O)[C@H](C)CN([C@@H](C)CO)C(=O)c2cc(N(C)C)ccc2O1`, the cytotoxicity call is “inactive”.

Take `CC(=O)Nc1nonc1N1CCCC1=O`: the cytotoxicity call was “inactive”.

`COc1ccc(S(=O)(=O)N2C[C@@H](O)COC[C@H]3O[C@@H](CC(=O)NCCCN4CCOCC4)CC[C@@H]32)cc1`: the cytotoxicity call was “inactive”.

Regarding `CN(C)C(=O)N[C@H]1CN(S(C)(=O)=O)[C@H]2CCCO[C@@H]12`, the cytotoxicity call is “inactive”.

Turning to `C[C@H]1CN([C@@H](C)CO)C(=O)Cc2cc(NC(=O)Cn3cnnn3)ccc2O[C@@H]1CN(C)Cc1ccc(Cl)c(Cl)c1`, the cytotoxicity call was “inactive”.

For the compound `COc1ccc([C@H]2CNCCN2)cc1`, the cytotoxicity call is “inactive”.

For `C[C@@H]1CCCCO[C@H](CN(C)C(=O)Nc2ccc(F)cc2)[C@@H](C)CN([C@@H](C)CO)C(=O)c2cc(NC(=O)Nc3ccc(C(F)(F)F)cc3)ccc2O1`, the cytotoxicity call was “inactive”.

Regarding `Cc1ccc(S(=O)(=O)N[C@@H](Cc2ccccc2)C(=O)NCCCn2cc(CN3C(=O)COC[C@H]3c3ccccc3)nn2)cc1`, the cytotoxicity call is “inactive”.

On to `C[C@@H]1CN([C@H](C)CO)C(=O)c2cc(NC(=O)CCN3CCOCC3)ccc2O[C@H]1CN(C)C(=O)Nc1ccccc1`, for which the cytotoxicity call is “inactive”.

As to `NS(=O)(=O)c1ccc(O)c([N+](=O)[O-])c1`, the cytotoxicity call is “inactive”.

With `C[C@H](CO)N1C[C@H](C)[C@H](CN(C)S(=O)(=O)c2ccc(F)cc2)OCCCC[C@H](C)Oc2ccc(NC(=O)Nc3ccc(C(F)(F)F)cc3)cc2C1=O`, the cytotoxicity call is “inactive”.

Regarding `C[C@@H]1CCCCO[C@@H](CN(C)C(=O)NC2CCCCC2)[C@H](C)CN([C@@H](C)CO)C(=O)c2cc(NC(=O)c3ccncc3)ccc2O1`, the cytotoxicity call was “inactive”.

Consider `C[C@@H]1CN([C@@H](C)CO)C(=O)c2cc(NS(=O)(=O)c3ccc(Cl)cc3)ccc2O[C@@H]1CN(C)Cc1ccc(-c2ccccc2)cc1`, for which the cytotoxicity call was “active”.

Take `CC(=O)N(O)CCCCCNC(=O)CCC(=O)N(O)CCCCCNC(=O)CCC(=O)N(O)CCCCCN.CS(=O)(=O)O`: the cytotoxicity call is “active”.

`CN1CCN(C(=O)[C@@H]2[C@@H](C(=O)O)[C@H]3CC[C@H]2O3)CC1`: the cytotoxicity call was “inactive”.

For `CC1(C)SC2C(NC(=O)Cc3ccccc3)C(=O)N2C1C(=O)[O-].[K+]` (configuration not stated), the cytotoxicity call is “inactive”.

Take `C[C@@H]1CCCCO[C@@H](CN(C)S(=O)(=O)c2ccccc2)[C@H](C)CN([C@@H](C)CO)C(=O)c2cc(NS(=O)(=O)c3ccc(Cl)cc3)ccc2O1`: the cytotoxicity call is “inactive”.

Consider `Cc1ccc(S(=O)(=O)n2cc([C@H]3CC(=O)N(C(=O)OCc4ccccc4)[C@H]3C(=O)Nc3cccc4cccnc34)c3ccccc32)cc1`, for which the cytotoxicity call is “inactive”.

`COC(=O)[C@H](Cc1ccc(-n2cc(-c3cccc(/C=C/C(=O)NO)c3)nn2)cc1)N1CC2=C[C@H]([C@@H](O)Cc3ccccc3)n3c(=O)n(C)c(=O)n3[C@@H]2[C@@H](C2CC2)O1`: the cytotoxicity call is “active”.

For `COC1=C2C[C@H](C)C[C@H](OC)[C@@H](O)[C@H](C)/C=C(\C)[C@H](OC(N)=O)[C@H](OC)/C=C/C=C(\C)C(=O)NC(=CC1=O)C2=O`, the cytotoxicity call was “active”.

`CCCN(C)C[C@@H]1Oc2cc(C#Cc3ccccc3OC)ccc2S(=O)(=O)N([C@@H](C)CO)C[C@@H]1C`: the cytotoxicity call is “inactive”.

On to `C[C@H]1CN([C@@H](C)CO)S(=O)(=O)c2ccc(C#Cc3ccc(F)cc3)cc2O[C@H]1CN(C)S(=O)(=O)c1cn(C)cn1`, for which the cytotoxicity call is “inactive”.

`Cc1ccc(S(=O)(=O)Nc2ccc3c(c2)CC(=O)N([C@@H](C)CO)C[C@@H](C)[C@@H](CN(C)Cc2ccc(Cl)c(Cl)c2)O3)cc1`: the cytotoxicity call is “active”.

As to `COC(=O)C1(C)CCCC2(C)c3ccc(C(C)C)cc3C(=O)CC12` (configuration not stated), the cytotoxicity call is “inactive”.

As to `Cc1ccc(Oc2nnc(-c3cccs3)c3ccccc23)cc1`, the cytotoxicity call was “inactive”.

`C[C@@H]1CCCCO[C@H](CN(C)C(=O)Nc2ccccc2)[C@H](C)CN([C@@H](C)CO)C(=O)c2cc(NC(=O)Nc3ccc(C(F)(F)F)cc3)ccc2O1`: the cytotoxicity call was “inactive”.

In the case of `O=C(C[C@H]1CC[C@@H]2[C@H](COC[C@H](O)CN2S(=O)(=O)c2ccc(Oc3ccccc3)cc2)O1)NCCN1CCCCC1`, the cytotoxicity call was “inactive”.

Consider `Cc1noc(C)c1S(=O)(=O)N(C)C[C@H]1Oc2ccc(NS(C)(=O)=O)cc2C(=O)N([C@@H](C)CO)C[C@H]1C`, for which the cytotoxicity call is “inactive”.

As for `C[C@H](CO)N1C[C@H](C)[C@H](CN(C)Cc2ccc(-c3ccccc3)cc2)Oc2ccc(NC(=O)Nc3ccc4c(c3)OCO4)cc2C1=O`, the cytotoxicity call was “inactive”.

As to `CO[C@@H](CN(C)S(=O)(=O)c1ccc(Cl)cc1)[C@H](C)CN([C@@H](C)CO)S(=O)(=O)c1cccc(Cl)c1`, the cytotoxicity call is “inactive”.

Consider `COc1ccc(S(=O)(=O)Nc2cccc3c2O[C@@H](CN(C)Cc2ccc(-c4ccccc4)cc2)[C@H](C)CN([C@H](C)CO)C3=O)cc1`, for which the cytotoxicity call was “inactive”.

As for `COC(=O)[C@@H](NC(=O)Cn1cc(COc2ccccc2/C=C(C)/C=C/C(=O)NO)nn1)c1ccccc1`, the cytotoxicity call was “active”.

With `CNCCCN1c2ccccc2CCc2ccccc21.Cl`, the cytotoxicity call is “active”.

With `Cc1noc(C)c1S(=O)(=O)Nc1ccc2c(c1)C(=O)N([C@H](C)CO)C[C@@H](C)[C@H](CN(C)Cc1ccc(C(F)(F)F)cc1)OCCCC[C@@H](C)O2`, the cytotoxicity call is “inactive”.

On to `Cc1noc(C)c1NC(=O)N(C)C[C@@H]1OCCCC[C@@H](C)Oc2ccc(NS(=O)(=O)c3ccc(F)cc3)cc2C(=O)N([C@H](C)CO)C[C@@H]1C`, for which the cytotoxicity call is “inactive”.

Regarding `C[C@@H]1CN([C@@H](C)CO)C(=O)c2cc(NC(=O)Nc3ccc(C(F)(F)F)cc3)ccc2O[C@@H]1CN(C)C(=O)Nc1ccc2c(c1)OCO2`, the cytotoxicity call is “active”.

On to `COc1ccccc1CN(C)C[C@H]1OCc2ccccc2-c2c(n(C)c3ccccc23)C(=O)N([C@H](C)CO)C[C@@H]1C`, for which the cytotoxicity call is “active”.

Regarding `C[C@H](CO)N1C[C@H](C)[C@@H](CN(C)CC2CCCCC2)Oc2c(NC(=O)CCCCCC(=O)Nc3ccccc3N)cccc2C1=O`, the cytotoxicity call is “inactive”.

For `C[C@@H]1CCCCO[C@@H](CN(C)C(=O)Nc2ccc(F)cc2)[C@@H](C)CN([C@H](C)CO)C(=O)c2cc(NC(=O)NC3CCCCC3)ccc2O1`, the cytotoxicity call was “inactive”.

Regarding `O=C(C[C@H]1CC[C@H]2[C@@H](COC[C@H](O)CN2S(=O)(=O)c2cccc(F)c2)O1)NCCCN1CCOCC1`, the cytotoxicity call is “inactive”.

`C[C@@H]1CN([C@@H](C)CO)C(=O)c2cc(NC(=O)NC3CCCCC3)ccc2O[C@@H](C)CCCCO[C@@H]1CN(C)S(=O)(=O)c1ccc(Cl)cc1`: the cytotoxicity call was “inactive”.

Consider `COc1ccc(COC[C@]23N=C4Sc5ccc([N+](=O)[O-])cc5C(=O)N4[C@H](c4ccccc4O2)[C@H]3CO[Si](C)(C)C(C)(C)C)cc1`, for which the cytotoxicity call was “inactive”.

`C[C@@H]1CN([C@@H](C)CO)S(=O)(=O)c2ccc(C#CCN(C)C)cc2O[C@H]1CN(C)Cc1ccc2c(c1)OCO2`: the cytotoxicity call is “inactive”.

Take `Cc1noc(C)c1S(=O)(=O)Nc1ccc2c(c1)C(=O)N([C@H](C)CO)C[C@H](C)[C@H](CN(C)C(=O)Nc1ccc(F)cc1)OCCCC[C@@H](C)O2`: the cytotoxicity call was “inactive”.

As for `C[C@@H]1CCCCO[C@@H](CN(C)C(=O)Nc2cccc3ccccc23)[C@@H](C)CN([C@H](C)CO)C(=O)c2cc(NS(=O)(=O)c3ccccc3)ccc2O1`, the cytotoxicity call was “inactive”.

With `N=C(N)NCCCCNC(=N)N.O=S(=O)(O)O`, the cytotoxicity call is “inactive”.

As to `C[C@@H]1CN([C@H](C)CO)C(=O)Cc2cc(NC(=O)Nc3cccc4ccccc34)ccc2O[C@H]1CN(C)Cc1ccc(C(F)(F)F)cc1`, the cytotoxicity call is “inactive”.

As to `COc1ccc(CN(C)C[C@@H]2OCCCC[C@@H](C)Oc3ccc(NC(=O)NC4CCCCC4)cc3C(=O)N([C@H](C)CO)C[C@@H]2C)cc1`, the cytotoxicity call is “inactive”.

With `C[C@@H]1CN([C@H](C)CO)C(=O)c2cc(NC(=O)CCC(F)(F)F)ccc2O[C@H]1CN(C)S(=O)(=O)c1cn(C)cn1`, the cytotoxicity call was “inactive”.

As to `C[C@H]1CN([C@@H](C)CO)C(=O)c2cccc(NC(=O)Nc3ccc(F)cc3)c2O[C@@H]1CN(C)S(=O)(=O)c1cn(C)cn1`, the cytotoxicity call was “active”.

Turning to `C[C@@H]1CN([C@@H](C)CO)C(=O)c2cccc(NS(=O)(=O)c3cn(C)cn3)c2O[C@@H]1CN(C)Cc1ccc(C(=O)O)cc1`, the cytotoxicity call was “inactive”.

Regarding `O=C(OC[C@H]1O[C@@H](OC(=O)c2cc(O)c(O)c(O)c2)[C@H](O)[C@@H](O)[C@@H]1O)c1cc(O)c(O)c(O)c1`, the cytotoxicity call was “inactive”.

On to `COc1ccc(C#Cc2ccc([C@@H]3[C@@H](CO)N4CCCCN(S(=O)(=O)c5cn(C)cn5)C[C@H]34)cc2)cc1`, for which the cytotoxicity call was “inactive”.

Turning to `C[C@@H]1CCCCO[C@H](CN(C)Cc2ccc(Cl)c(Cl)c2)[C@@H](C)CN([C@@H](C)CO)C(=O)c2cc(NS(=O)(=O)c3ccccc3)ccc2O1`, the cytotoxicity call is “active”.

In the case of `C[C@H](CO)N1C[C@H](C)[C@H](CN(C)C(=O)Nc2ccc(C(F)(F)F)cc2)Oc2ccc(NC(=O)Cc3cn(C)c4ccccc34)cc2CC1=O`, the cytotoxicity call is “inactive”.

As for `CC(=O)O[C@H]1[C@H](O)[C@H](O)[C@H](O[C@@H]2[C@@H](Oc3cc(O)c4c(=O)cc(-c5ccc(O)c(O)c5)oc4c3)O[C@@H](C(=O)O)[C@H](O)[C@@H]2O)O[C@@H]1C`, the cytotoxicity call was “inactive”.

Turning to `C[C@H](C(=O)N(C)C[C@@H]1OCc2ccccc2-c2c(n(C)c3ccccc23)C(=O)N([C@@H](C)CO)C[C@@H]1C)c1ccccc1`, the cytotoxicity call was “inactive”.

Turning to `O=C(OC1Cc2c(O)cc(O)cc2OC1c1ccc(O)c(O)c1)c1cc(O)c(O)c(O)c1` (configuration not stated), the cytotoxicity call is “inactive”.

As for `COc1ccc2c3c(n(c2c1)C)[C@@H](CO)N(CC1CCOCC1)C[C@]13CN(C1)C(=O)Cc1cccnc1`, the cytotoxicity call was “inactive”.

Turning to `C[C@@H]1CCCCO[C@@H](CN(C)S(=O)(=O)c2ccc(Cl)cc2)[C@@H](C)CN([C@H](C)CO)C(=O)c2cc(NS(=O)(=O)c3ccc(Cl)cc3)ccc2O1`, the cytotoxicity call was “inactive”.

As to `C[C@H](CO)N1C[C@H](C)[C@H](CN(C)Cc2ccccc2)OCCCC[C@H](C)Oc2ccc(NC(=O)NC3CCCCC3)cc2C1=O`, the cytotoxicity call was “inactive”.

Consider `COc1ccc(NC(=O)Nc2ccc3c(c2)C(=O)N([C@H](C)CO)C[C@@H](C)[C@@H](CN(C)Cc2ccc(Oc4ccccc4)cc2)O3)cc1`, for which the cytotoxicity call was “inactive”.

Regarding `COc1ccc(S(=O)(=O)N(C)C[C@H]2Oc3ccc(NC(=O)CCC(F)(F)F)cc3CC(=O)N([C@H](C)CO)C[C@H]2C)cc1`, the cytotoxicity call is “inactive”.

In the case of `CN(C)CCCNC(=O)C[C@@H]1CC[C@@H]2[C@@H](COc3ccc(NC(=O)c4ccccc4F)cc3C(=O)N2C)O1`, the cytotoxicity call is “inactive”.

On to `C[C@@H]1CN([C@@H](C)CO)C(=O)c2cc(NC(=O)Nc3ccc(C(F)(F)F)cc3)ccc2O[C@@H]1CN(C)CC1CCCCC1`, for which the cytotoxicity call is “active”.

Consider `C[C@H](CO)N1C[C@H](C)[C@H](CN(C)CC2CC2)OCCCC[C@H](C)Oc2ccc(NC(=O)Nc3cccc4ccccc34)cc2C1=O`, for which the cytotoxicity call is “inactive”.

With `Cc1ccc(S(=O)(=O)Nc2cccc3c2O[C@@H](CN(C)S(=O)(=O)c2ccc(F)cc2)[C@@H](C)CN([C@@H](C)CO)C3=O)cc1`, the cytotoxicity call is “inactive”.
